# From PubChem
# This is a sample that favours compounds with a hit; in the whole collection about 4% have one here.
# tim10-1 inh – growth inhibitors of tim10-1 mutant yeast; S. cerevisiae tim10-1 ts strain growth, BacTiter-Glo, 24 h; inhibition, % at 20 µM; actives 2.2% (n = 330,000);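 active = inhibition of at least 40%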;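 also: mutant grown at 25 °C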
# NALP1 yeast inh – blocks the NALP1 inflammasome reconstituted in yeast; S. cerevisiae NALP1/ASC/caspase-1 growth, X-gal OD620, 72 h; inhibition, % at 10 µM; actives 0.61% (n = 280,000); AID 2071; in the data active = inhibition mostly above about 24%, no sharp cut-off; inactive = mostly below about 32%
# NALP3 yeast inh – NALP3 inhibition in yeast; Yeast reconstituted NLRP3/ASC/caspase-1, beta-gal luminescence, 24 h; inhibition, % at 10 µM; actives 0.39% (n = 330,000); AID 2825;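 active = inhibition of 50% or more; inactive = inhibition below 50%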
# TIM10 inh – growth inhibitors of TIM10 yeast strain. S. cerevisiae TIM10 strain growth, BacTiter-Glo luminescence, 24 h. inhibition, % at 10 µM. actives 1.4% (n = 330,000);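 active = inhibition of 40% or more at the single tested concentration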;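 also: wild-type TIM10 isogenic control strain grown at permissive 25 °C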
# tim23-1 inh – tim23-1 yeast growth inhibition | S. cerevisiae tim23-1 growth, BacTiter-Glo luminescence, 24 h | inhibition, % at 20 µM | actives 1.3% (n = 330,000) | AID 463212;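 active = growth inhibition of the mutant yeast at or above 50%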;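 also: temperature-sensitive mutant grown at 25 °C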
# tim23-1 confirm – tim23-1 yeast growth inhibition, confirmed; S. cerevisiae tim23-1 growth, BacTiter-Glo luminescence, 24 h; actives 83% (n = 4,400); shares compounds with tim23-1 inh; inhibition, % at 20 µM;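 active = inhibition above about 39% in either of two replicate wells at 20 µM, limit read from the data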;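 also: temperature-sensitive tim23-1 mutant grown at 25 °C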
# Numbers stand for hits; 0 = inactive; - = no result shown.
SMILES,tim10-1 inh,NALP1 yeast inh,NALP3 yeast inh,TIM10 inh,tim23-1 inh,tim23-1 confirm
Cc1ccsc1C(=O)NN=C1CCCCCC1,0,0,0,0,0,-
Clc1cc2cccnc2c2ncccc12,0,-,0,0,64.7,0
COC(=O)/C=C/c1cccc([C@H]2[C@@H]3C=CC[C@@H](C)[C@@H]3C(=O)N2Cc2ccccc2)c1,0,-,-,0,50.8,0
NC(N)=N/N=C/c1ccc(OCc2ccccc2Cl)cc1,0,28.1,0,0,58.9,43.9
COc1ccc(C2C(C(N)=O)=C(C)Nc3nc(-c4ccccc4Cl)nn32)c(OC)c1 (centres undefined),0,0,0,0,0,-
COc1ccc(C(=O)N(C)CCCC2CCCC2)cc1OC1CCN(C(C)C)CC1,0,0,0,0,0,-
CN(C)c1ccc(/C=N/NC(=O)c2ccc3c(c2)OCCO3)cc1,0,0,0,0,57.5,0
Cc1ccc(OCCCN2C(=O)C(=O)c3cccc(C)c32)cc1,0,0,0,0,52.7,62.5
CC(C)(C)CC(=O)NC(=S)Nc1ccccc1C(F)(F)F,0,0,0,0,51,0
COc1ccc(-c2nc3ccccc3c(=O)n2O)cc1,0,0,0,0,58,52
CCCN(CCC)C1=N/C(=C\c2ccco2)C(=O)N1c1ccccc1,0,0,0,0,0,-
COc1cc(NC(=S)NC(=O)CCc2ccccc2)cc(OC)c1,0,0,0,0,51,41
O=C(Nc1ccccc1)OC1CCC2CC1CCC2OC(=O)Nc1ccccc1 (centres undefined),0,0,0,0,53.0,0
O=C(COC(=O)CC1CCCC1)Nc1ccc(Cl)cn1,0,-,0,0,59.5,55.4
O=C(CCNC(=O)c1ccc(Cl)cc1)Nc1ccc(S(=O)(=O)N2CCCCC2)cc1,0,-,0,0,0,-
Oc1c(Br)cc(Br)cc1CNc1cnc2ccccc2c1,0,0,0,0,72,65
COc1cccc(C(=O)C(C#N)=C(SC)SC)c1,0,0,0,0,60.0,76.8
CCOc1ncccc1C(=O)NNC(=O)c1cccc(S(=O)(=O)N2CCOCC2)c1,0,-,0,0,0,-
Clc1cccc(-c2ccc3ncnc(NCc4cccs4)c3c2)c1,0,-,0,0,51,40
CN1C(=O)/C(=C\c2ccco2)N=C1c1ccc(Cl)cc1Cl,0,-,0,0,70.6,44.2
CC1(C)CC(=O)C=C(c2ccc(I)cc2)C1,0,-,0,0,51,41
Cc1ccc(C(C)C)c2c1C(c1ccc3c(c1)OCO3)CC(=O)O2 (centres undefined),0,-,-,0,60,39
O=C(C(=O)N1CCN(c2ccc([N+](=O)[O-])cc2)CC1)c1cn(CC(=O)N2CCOCC2)c2ccccc12,0,0,0,0,0,-
NC1C2CN(c3nc4c(cc3F)c(=O)c(C(=O)O)cn4-c3ccc(F)cc3F)CC12 (centres undefined),0,0,0,0,0,-
CCCCn1c(/C=N/Nc2nc3ccccc3[nH]2)nc2ccccc21,0,0,0,0,55.0,55.7
SMILES,tim10-1 inh,NALP1 yeast inh,NALP3 yeast inh,TIM10 inh,tim23-1 inh,tim23-1 confirm
Oc1c(Cl)cc(Cl)cc1C=Nc1ccccc1N1CCCC1,0,0,0,0,56.5,53.9
O=c1[nH]c(-c2ccco2)nc2sc3c(c12)CCCC3,0,0,0,0,50,48
O=C(CSCc1ccc(F)cc1)Nc1nc2c(s1)CCCC2,0,0,0,0,56.3,41.4
CCC1(C)CC2(CCCN(CCC(=O)c3ccccc3)C2)CCO1 (centres undefined),0,0,0,0,0,-
O=C(N/N=C/c1cccs1)c1cc(-c2cccc3ccccc23)n[nH]1,0,0,0,0,50.6,48.0
COc1ccc(Cl)cc1N1C(=N)SCC1=O,0,0,0,0,0,-
Cc1cccc(/C=c2\s/c(=C\C(=O)C(C)(C)C)[nH]c2=O)c1,0,0,0,0,50,54
Nc1nc2c(s1)CCc1c-2cnn1-c1ccccc1,0,0,0,0,62,61
CCN1CCN(C(c2ccc(C(F)(F)F)cc2)c2ccc3cccnc3c2O)CC1 (centres undefined),0,0,0,0,0,-
CCCCCCCCCCOC(=O)Cn1c(COc2ccccc2)[n+](C)c2ccccc21,0,0,0,0,0,-
OC[C@@H]1[C@@H](c2ccccc2)C(c2ccc(F)cc2)=NN1c1ccccc1,0,-,-,0,56.4,45.4
CC1(C)c2cc(Cl)ccc2-n2c1cc(O)c(-c1ccccc1)c2=O,0,-,0,0,61.7,57.5
CCCCN(CCCC)C(=O)c1cc(Cl)ccc1[N+](=O)[O-],0,0,0,0,0,-
